For 22 compounds, inhibition results are on record in PubChem BioAssay AID485346 (Sanford-Burnham Center for Chemical Genomics, 2010).

In all, about 330,000 compounds went through this assay and about 10,000 (3%) were called active. The sample holds actives, similar compounds and a random draw of the others, so the mix is not that of the screen.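 How the source made its calls: active means inhibition of at least 50% at 8 µM in the primary screen; inactive means the rest.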

The target of this test is Protein Mdm4 (Homo sapiens) + E3 ubiquitin-protein ligase Mdm2 (Homo sapiens) (UniProt O15151+Q00987). The experiment in a line: disruptors of Mdm2/MdmX RING complex – cell-based, luminescence, split luciferase, SaOS-2, uHTS, primary screen (AID 485346). The note with it: SaOS-2 split-luciferase Mdm2/MdmX complementation, at 8 µM, hits give high values.
Protein Mdm4 (Homo sapiens) + E3 ubiquitin-protein ligase Mdm2 (Homo sapiens), sequence (O15151 whole entry, looked up): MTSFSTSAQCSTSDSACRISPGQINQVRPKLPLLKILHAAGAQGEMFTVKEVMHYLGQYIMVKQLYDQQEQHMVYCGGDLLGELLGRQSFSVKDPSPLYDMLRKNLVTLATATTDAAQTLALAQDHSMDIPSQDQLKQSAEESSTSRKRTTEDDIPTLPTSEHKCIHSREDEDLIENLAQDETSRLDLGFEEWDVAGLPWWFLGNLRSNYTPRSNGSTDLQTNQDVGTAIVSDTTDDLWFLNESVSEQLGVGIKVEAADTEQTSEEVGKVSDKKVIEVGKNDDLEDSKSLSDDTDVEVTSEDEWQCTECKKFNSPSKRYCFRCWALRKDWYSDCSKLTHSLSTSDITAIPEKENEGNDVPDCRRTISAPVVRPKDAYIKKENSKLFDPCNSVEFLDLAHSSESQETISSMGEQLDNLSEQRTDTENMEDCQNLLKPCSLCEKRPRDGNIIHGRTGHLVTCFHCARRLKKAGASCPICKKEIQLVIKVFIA
Protein Mdm4 (Homo sapiens) + E3 ubiquitin-protein ligase Mdm2 (Homo sapiens), sequence (Q00987 whole entry, looked up): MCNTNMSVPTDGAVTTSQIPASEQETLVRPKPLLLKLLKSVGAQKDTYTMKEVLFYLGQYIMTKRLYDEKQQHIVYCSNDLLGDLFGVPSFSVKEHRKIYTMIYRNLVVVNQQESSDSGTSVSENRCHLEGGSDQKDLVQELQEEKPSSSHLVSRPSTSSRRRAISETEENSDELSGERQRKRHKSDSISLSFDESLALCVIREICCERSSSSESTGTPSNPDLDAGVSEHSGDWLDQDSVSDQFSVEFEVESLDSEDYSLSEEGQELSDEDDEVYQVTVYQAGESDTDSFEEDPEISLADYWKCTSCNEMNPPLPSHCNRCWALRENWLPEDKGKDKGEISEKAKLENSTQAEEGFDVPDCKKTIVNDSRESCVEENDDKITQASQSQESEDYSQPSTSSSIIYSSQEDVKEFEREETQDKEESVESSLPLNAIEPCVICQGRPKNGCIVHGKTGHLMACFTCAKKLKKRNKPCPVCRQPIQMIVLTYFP
Turning to `COc1cc(C(=O)OCC(=O)NC23CC4CC(CC(C4)C2)C3)cc(OC)c1OC`, the inhibition (usually the change of the read-out against control, counted positive when it falls) was 11.3% (inactive). On to `COc1cc(OC)cc(C(=O)OCC(=O)Nc2sccc2C(N)=O)c1`, for which the inhibition was -6.16% (inactive).

Consider `COc1ccc(C(=O)O/N=C(\N)Cc2ccc(Cl)cc2Cl)cc1OC`, for which the inhibition was 97.2% (active). With `O=C(COC(=O)c1ccc(Br)o1)NC12CC3CC(CC(C3)C1)C2` the figure was 15.9% (inactive); with `CCOC(=O)C1C(c2ccc(OC)c(OC)c2)c2c([nH][nH]c2=O)CC1(C)O` (configuration not stated), -7.74% (inactive).

As for `N#Cc1ccc(C2=CC(=O)C[C@H](c3ccc(Cl)cc3)C2)cc1`, the inhibition was -22.1% (inactive). Turning to `Cc1cc2[nH]ncc2cc1NC(=S)NC(=O)c1ccccc1`, the inhibition was 35% (inactive). With `CCOC(=O)NNC(=O)c1ccc(Cl)cc1` the figure was 9.31% (inactive). `CC(Nc1nc(N2CCOCC2)nc2ccccc12)c1ccccc1` (configuration not stated): the inhibition was -0.119% (inactive). For `O=C(Nc1ccnn1C1CCN(C/C=C/c2ccc(F)cc2)CC1)C1CCCC1`, the inhibition was 22.3% (inactive).

Turning to `Oc1ccc(N=Nc2nccs2)c(O)c1`, the inhibition is 53.8% (active). For the compound `O=C(CCSCCc1ccccn1)Nc1nccs1`, the inhibition was -7.99% (inactive). With `Cc1cc([N+](=O)[O-])nn1CC(=O)Nc1ccc(Cc2ccncc2)cc1` the figure was 2.13% (inactive). Consider `CCN(CC)C(CNC(=O)CSc1nnnn1-c1cccc(F)c1)c1ccco1` (configuration not stated), for which the inhibition was -4.51% (inactive).

For `O=C(Nc1cc(S(=O)(=O)Nc2ccc(Cl)cc2)ccc1O)c1ccc(F)cc1F`, the inhibition was 6.95% (inactive). Take `COc1ccccc1C(=O)NC(=S)NC12CC3CC(CC(C3)C1)C2`: the inhibition is 63.6% (active).

As to `O/N=C(\C[n+]1ccccc1)c1ccc(Br)cc1`, the inhibition was 17% (inactive). The value for `COc1ccccc1-c1sc2ccccc2c1C#CC1(O)CCCCC1` was 12% (inactive); that for `CCOc1ccc(-c2nc(N)ncc2-c2ccccc2OC)c(O)c1` was 11.3% (inactive); that for `CCC(NC(=O)c1cc(COc2ccc(F)c(F)c2)on1)c1ccncc1` (configuration not stated) was 5.8% (inactive). The value for `COc1cc(OC)c2c(-c3cccc(-c4cccc(N)c4)c3)cc(=O)oc2c1` was 75% (active); that for `CC1(C)C[C@H]2C3=CCC4[C@@]5(C)CC[C@H](O)[C@](C)(CO)C5CC[C@@]4(C)[C@]3(C)C[C@@H](O)[C@@]2(CO)[C@@H](O)[C@@H]1O` (some centres not stated) was 17.8% (inactive).
